TTR transcr act: TTR transcription activators in neuroblastoma reporter cells, primary screen, cell-based, luminescence, SH-SY5Y, TTR promoter Gaussia luciferase; 100% = recombinant luciferase protein wells; activation, % at 16.7 µM; actives 1.3% (n = 92,000); AID 1117267, 2014;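 active = activation above the mean of all tested compounds plus 3 SD, cut at about 9.5% in these data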;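 also: cells exposed to compounds for one day before reading; 0% = median of all test compound wells on the plate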
HuH7 TTR inh: TTR promoter reporter inhibitors in hepatoma cells, counter-screen for TTR transcription activator project, cell-based, luminescence, HuH7 hepatoma. HuH7 TTR promoter-Gaussia luciferase reporter. actives 4% (n = 1,100). shares compounds with TTR transcr act. inhibition, % at 16.7 µM;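 active = average inhibition above the solvent-only control wells' mean plus 3 SD, cut at about 15% in these data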;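 also: 0% = cells with DMSO only and 100% = cells with inhibitor control FD; inhibitors lower well luminescence so higher value means more inhibition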
TTR act confirm: TTR transcription activators, retest, confirmation, cell-based, luminescence, SH-SY5Y, triplicate; AID 1117280, 2014; SHSY5Y TTR promoter Gaussia luciferase; 100% = purified Lucia enzyme wells, no cells; activation, % at 16.7 µM; 1,100 tested, under 10 active; shares compounds with TTR transcr act;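 active = mean activation above a set limit taken from the earlier primary screen, cut at about 11% in these data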;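 also: 0% = DMSO-treated cells and 100% = recombinant Lucia luciferase without cells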
* marks the source's active call; other numbers are inactive results. The sample as a whole holds a higher share of hits than the screen did.

SMILES | TTR transcr act | others
O=C1CCC(NC(=O)Cc2ccccc2)C(=O)N1 (centres undefined) | -0.3
Cc1ccc(S(=O)(=O)N2CC3(COC(C)(C)OC3)C[C@H]2CON2C(C)(C)CCCC2(C)C)cc1 | -1.3
Cc1cc(Cl)nc2c(C(C)C)cccc12 | 17.2* | HuH7 TTR inh=-10.5;TTR act confirm=-0.8
CCOC(=O)C(Cc1ccc(O)cc1)NC(=O)CNC(=O)C(CC(C)C)NC(=O)OC(C)(C)C (centres undefined) | 29.7* | HuH7 TTR inh=-1.1;TTR act confirm=-0.8
O=C(NCCc1c[nH]c2ccccc12)OCc1cn(Cc2ccccc2C(F)(F)F)nn1 | -0.1
Cc1cc(NC(=O)Cc2ccccc2[N+](=O)[O-])no1 | -0.5
O=C(O)CCC(=O)N1CCN(S(=O)(=O)c2cccs2)CC1 | 3.9
O=C(NCCc1c[nH]c2ccccc12)OCc1cn(Cc2c(F)cccc2F)nn1 | -0.2
CCCc1cc(=O)[nH]c(SCC(=O)Nc2ccc3ccccc3c2)n1 | 0.6
Cc1ccccc1CN1CCCCC(NC(=O)C2CCCCC2)C1=O (centres undefined) | -0.5
CCC[C@H]1[C@@H](OC(=O)Oc2ccc([N+](=O)[O-])cc2)CC[C@@]23CCCN2C(=O)CCC[C@@H]13 | -1.7
O=C(Cc1cccc(NC(=O)C2CCCN(C(=O)c3ccccc3)C2)c1)Nc1cccc(C(=O)N2CCCCC2)c1 (centres undefined) | 2.6
COc1ccc(N(C(=O)CNC(=O)c2ccco2)C(C(=O)NC2CCCC2)c2ccncc2)cc1 (centres undefined) | -1.2
C[C@H]1C2CC(OC(=O)Nc3cccc(Cl)c3)C(C2)[C@H]2CCCCN21 (some centres undefined) | -2.0
O=C(Cc1cccc(NC(=O)C2CCCN(C(=O)C3CC3)C2)c1)Nc1ccc(C(=O)N2CCCCC2)cc1 (centres undefined) | 0.8
COc1ccc(Cn2cc(Cn3c4ccccc4c(=O)n3C(C)C)nn2)cc1 | 15.5* | HuH7 TTR inh=-8.8;TTR act confirm=-0.7
O=C(OCC#CCSc1nnc(-c2cccc3ccccc23)o1)c1ccccc1 | 1.8
c1ccc(CCNc2ccc3nncn3n2)cc1 | 5.0
OCC1CCCN(C(=S)NCCc2ccccc2)C1 (centres undefined) | 1.8
C[N+]1=C2N[C@@H](c3ccccc3)CC(=O)N2/C(=C\c2ccccc2)[C@@H]1Cc1ccccc1 | -1.1
O=C(CCCOc1ccc(Br)cc1)NCCc1ccc(OC(F)F)cc1 | 2.4
CN(C)c1ccc(C(=O)OCC(=O)N2CCCCCC2)cc1 | -2.2
COC(=O)C[C@@H]1CC[C@H]2[C@@H](COc3ccc(NC(=O)Nc4ccc(C)cc4)cc3C(=O)N2C)O1 | 1.9
COc1cc(CCC(=O)Nc2ccc(S(=O)(=O)NC3=NCCCCC3)cc2)cc(OC)c1OC | -1.3
CCCC(=O)OCC(=O)Nc1ccccc1Sc1ccccc1 | 11.5* | HuH7 TTR inh=11.1;TTR act confirm=3.1
SMILES | TTR transcr act | others
CCN(CC)C(=O)CSc1ncnc2sc(-c3ccccc3)cc12 | -4.3
O=C(CSc1cccc[n+]1[O-])Nc1cc2c(cc1Cl)C(=O)c1ccccc1C2=O | -1.9
O=C(NCCO)[C@H](Cc1ccccc1)NC1(C(=O)NCCN2CCOCC2)CCCCC1 | 1.5
COc1ccccc1-n1cnc2c(c1=O)c1nc3ccccc3nc1n2CCc1ccccc1 | 1.3
COP(N)(=O)C(CC(C)C)NC(=O)OCc1ccccc1 (centres undefined) | -0.1
Cc1cc(NC(=O)C23CC4CC(C2)CC(n2cnc([N+](=O)[O-])n2)(C4)C3)no1 | -2.7
O=C(CCc1ccccc1-c1ccccc1CCNC(=O)c1cccc(F)c1)NCc1ccccc1 | -0.4
S=C(Nc1ccccc1)OCCN1CCCC12CCC(c1ccccc1)CC2 (centres undefined) | 1.0
Cc1noc(NC(=O)c2ccccc2C(F)(F)F)c1C#N | 11.7* | HuH7 TTR inh=-24.9;TTR act confirm=1.3
CCOc1ccc(CCNC(=O)COC(=O)c2nc3nc(C)cc(C)n3n2)cc1OCC | 1.0
COc1ccc2cc(C(C)=O)c(=O)oc2c1 | 0.3
O=C(Cc1ccccc1)NCC(=O)OCC(=O)c1ccc(Cl)c([N+](=O)[O-])c1 | 46.3* | HuH7 TTR inh=-1.5;TTR act confirm=-0.5
COc1ccc(-c2nc(C)c(C(C)=O)n2O)cc1 | -0.5
CCCCOCCCNC(=O)C[C@@H]1C[C@]2(C(=O)OCC)CCC3=C2N(CCC3)C1=O | 0.5
COc1ccccc1NS(=O)(=O)c1cc(NC(=O)CNC(=O)c2cc(C)cc(C)c2)ccc1C | 0.4
O=C(N/N=C/c1cccnc1)c1ccc2c(c1)OCCO2 | 17.6* | HuH7 TTR inh=2.4;TTR act confirm=0.5
CC(C)NC(=O)N(C)C[C@H]1Oc2ccc(NC(=O)Cn3cnnn3)cc2C(=O)N([C@H](C)CO)C[C@@H]1C | -0.3
O=C(Nc1ccc(-c2cnco2)cc1)c1ccc(Cl)cc1 | 3.8
O=S(=O)(CC1NCCc2ccccc21)NCc1ccc(F)cc1 (centres undefined) | 1.0
COc1cccc(-c2cc(CNC(=O)[C@H]3O[C@@H](n4cnc5c(N)ncnc54)[C@H](O)[C@@H]3O)no2)c1 | -2.0
FC(F)(F)c1ccccc1-n1c(-c2cnccn2)n[nH]c1=S | -1.9
O=C1CCC(CNc2ccccc2)N1c1ccccc1 (centres undefined) | 0.8
CN(C)c1ccc(C(C(=O)NC2CCCC2)N(C(=O)c2ccco2)C2CC2)cc1 (centres undefined) | -0.6
Cc1ccc([N+](=O)[O-])cc1NC(=O)Cc1cccs1 | -0.1
Cc1ccccc1NC(=O)[C@@H]1CCCN1S(=O)(=O)c1cccc2cccnc12 | -2.0
SMILES | TTR transcr act | others
Cc1cccc(N2CCN(C(=S)NC3CCCCC3)CC2)c1C | 12.2* | HuH7 TTR inh=11.9;TTR act confirm=0.6
Cn1c(=O)cc(OCCCC(=O)Nc2cc(-c3cn[nH]c3)ccn2)c2ccccc21 | 1.1
CCC(=O)c1ccc(OCCN2CCOCC2)cc1 | -1.2
C/C(=N\Nc1ccc(Cl)c(C(=O)O)c1)c1ccc2c(c1)OCO2 | -0.1
O=C(Nc1ccccc1)c1cc2n(n1)C(C(F)(F)F)CC(C1CC1)N2 (centres undefined) | 13.9* | HuH7 TTR inh=-14.8;TTR act confirm=0.8
Cc1ccc(S(=O)(=O)N(C)C)cc1NC(=O)c1cccs1 | 1.2
Cc1nc(SCC(=O)NC(C)(C)C)c2c(-c3cccs3)csc2n1 | 13.6* | HuH7 TTR inh=-16.2;TTR act confirm=-0.1
Cc1cc2nc(-c3cccc(Cl)c3)c(CC3CCCCC3)n2c(C)c1Br | 2.1
O=C(CSc1nnc(CNC(=O)c2cccc(C(F)(F)F)c2)o1)NCc1ccco1 | 4.3
Cc1ccc(S(=O)(=O)N2CCNC(=O)C2)c(C)c1 | 6.5
CCCc1c(C(=O)NNc2ccccc2OC)cnn1-c1ccccc1 | 12.4* | HuH7 TTR inh=-9.2;TTR act confirm=0.3
O=C(NCCc1c[nH]c2ccccc12)OCc1cn(Cc2ccc(F)c(F)c2)nn1 | -0.2

Source: PubChem
